# Data as given in PubChem BioAssay (NCATS).
# Unmarked numbers belong to inactive results. Inconclusive results are not listed. Calls of active or inactive are those of the source. Unless noted, calls follow the shape of the dose curve; as a rule, active = well fitted curve in either direction with a large enough effect (not every such curve was filed as active); inconclusive = small, poorly fitted or top-dose-only effect, or another doubt; inactive = flat fitted curve, though single readings scatter.
# Biological target: Glucocorticoid receptor (Homo sapiens) (UniProt P04150)
# Sequence (P04150 whole entry, looked up): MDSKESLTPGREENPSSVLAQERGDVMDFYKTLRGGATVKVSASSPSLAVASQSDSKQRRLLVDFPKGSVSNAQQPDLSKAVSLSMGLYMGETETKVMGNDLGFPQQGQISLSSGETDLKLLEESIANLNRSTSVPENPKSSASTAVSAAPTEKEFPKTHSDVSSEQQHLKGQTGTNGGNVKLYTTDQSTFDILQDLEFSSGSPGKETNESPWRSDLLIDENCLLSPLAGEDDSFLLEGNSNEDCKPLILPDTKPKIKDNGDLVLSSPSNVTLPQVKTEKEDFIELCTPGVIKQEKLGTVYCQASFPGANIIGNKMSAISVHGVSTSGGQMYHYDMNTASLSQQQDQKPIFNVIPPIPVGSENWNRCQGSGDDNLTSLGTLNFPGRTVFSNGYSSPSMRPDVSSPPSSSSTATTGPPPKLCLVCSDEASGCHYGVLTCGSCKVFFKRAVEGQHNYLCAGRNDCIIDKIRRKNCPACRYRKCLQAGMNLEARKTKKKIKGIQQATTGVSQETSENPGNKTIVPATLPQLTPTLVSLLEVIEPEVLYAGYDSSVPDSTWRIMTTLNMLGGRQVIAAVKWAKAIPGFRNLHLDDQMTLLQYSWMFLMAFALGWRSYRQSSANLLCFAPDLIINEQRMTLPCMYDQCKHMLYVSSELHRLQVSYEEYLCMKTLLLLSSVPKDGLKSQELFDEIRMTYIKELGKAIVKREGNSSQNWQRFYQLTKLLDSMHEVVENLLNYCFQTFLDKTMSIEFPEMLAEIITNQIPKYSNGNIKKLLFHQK
# Experiment: GR-EFC Redistribution (AID 451; calls by dose curve; also: potency is read from the fitted curve at half-maximal effect)
# Details: CHO-K1 GR-EFC translocation, beta-gal luminescence, 2 h
# Procedure, shortened: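 CHO-K1 cells stably expressing nuclear-localized β-gal enzyme acceptor and GR fused C-terminally to the enzyme donor fragment; ligand-driven nuclear translocation restores β-gal by complementation. Compounds titrated up to 46 uM final, 2 h at 37 °C; luminescence read.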
row,SMILES,Potency
1,Cc1nc2cnc(OCc3ccccc3)nc2n(Cc2ccc(F)cc2)c1=O,> 46 µM
2,NS(=O)(=O)c1cc(C(=O)O)c(O)c2ccccc12,> 9.22 µM
3,CN(C)Cc1ccccc1-c1ccc2ncnc(NC3CCNCC3)c2c1,> 46 µM
4,COc1ccc(-n2c(=O)c(C)nc3cnc(Oc4cccc(Cl)c4)nc32)cc1,> 46 µM
5,CSc1nc(C)cc(Nc2ccc(O)c(CN3CCOCC3)c2)n1,> 9.22 µM
6,O=C(O)[C@@H](S)[C@H](S)C(=O)O,> 9.22 µM
7,CNc1ncncc1-c1ccc(C(=O)N(C)C)cc1,> 46 µM
8,O=C(O)c1cc(N=Nc2ccc([N+](=O)[O-])cc2)ccc1O,> 9.22 µM
9,Cc1c(C)c(C)c(CC2(C)CSC2)c(CC2(C)CSC2)c1C,> 9.22 µM
10,CC(C)(C)NC[C@@H](O)c1ccc(O)c(CO)n1,> 9.22 µM
11,CC(C)Cn1cnc2c(Sc3c([N+](=O)[O-])ncn3C)nc(N)nc21,> 9.22 µM
12,C/C(=N\O)c1cccc[n+]1Cc1ccccc1,> 9.22 µM
13,NS(=O)(=O)c1cc2c(cc1Cl)N[C@H](Cc1ccccc1)NS2(=O)=O,> 9.22 µM
14,NC(=O)[C@@H]1CCCN1Cc1ccc2c(c1)OCO2,> 9.22 µM

# Biological target: Mitogen-activated protein kinase 10 (Mus musculus) (UniProt Q61831)
# Experiment: JNK3 AlphaScreen Assay (AID 530);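 also: kinase came from lysate of stimulated human HepG2 cells; signal reports phosphorylation of biotinylated GST-cJun 1-79 at Ser73 with 10 µM ATP; % is scaled to controls: 0 for no effect and ±100 for the full control effect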
# Details: JNK3 lysate, c-Jun phosphorylation; series mostly up to 11.4 µM; activity change, negative = inhibition: at the top concentration
# Procedure, shortened: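 Phosphorylation of biotinylated GST-cJun(1-79) at Ser73 is measured by AlphaScreen proximity luminescence. Enzyme is JNK3 in HepG2 lysates activated with interleukin-1beta and tumor necrosis factor alpha; ATP is 10 uM final.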
SMILES,"activity change, negative = inhibition",Potency
O=C(O)C[C@H](Cc1ccc2c(c1)OCO2)C(=O)O,4.72%,–
CC(=O)OCC(=O)[C@]12OC(C)(C)O[C@@H]1C[C@H]1[C@H]3CC=C4C[C@@H](O)CC[C@]4(C)[C@H]3CC[C@]12C,0.109%,–
COc1ccc2cc1Oc1ccc(cc1)C[C@H]1c3cc(c(OC)cc3CCN1C)Oc1c(OC)c(OC)cc3c1[C@@H](C2)N(C)CC3,–,inactive
N[C@@H](CSCc1ccccc1)C(=O)O,5.03%,–
CN(C)[C@H]1C(=O)C(C(=O)NCN2CCCC2)=C(O)[C@]2(O)C(=O)C3=C(O)c4c(O)cccc4[C@](C)(O)[C@H]3C[C@H]12,-8.4%,–
CN(C)c1ccc(-c2cc(NCc3ccccc3)ncn2)cc1,4.68% [at 57.1 µM],–
COc1ccccc1-c1nc(NCc2ccccc2)c2ccccc2n1,-13.4% [at 57.1 µM],–
C[C@]12CC[C@H]3c4ccc(O)cc4CC[C@@H]3[C@H]1CC[C@@H]2OC(=O)CCC1CCCC1,-0.502%,–
Nc1nc2c(ncn2[C@@H]2C=C[C@@H](CO)C2)c(=O)[nH]1,2.55%,–
CN(N=O)c1ccc(/C=C\c2ccnc3ccccc23)cc1,32.3%,–
COc1cccc(Cn2c(=O)c(C)nc3cnc(Oc4cccc(Cl)c4)nc32)c1,19.4% [at 57.1 µM],–
Cc1cn([C@H]2C[C@H](N=[N+]=[N-])[C@H](CO)O2)c(=O)[nH]c1=O,0.507%,–
Cc1nc2cnc(OCc3ccccc3)nc2n(Cc2ccc(F)cc2)c1=O,0.334% [at 57.1 µM],–
NS(=O)(=O)c1cc(C(=O)O)c(O)c2ccccc12,2.76%,–
CN(C)Cc1ccccc1-c1ccc2ncnc(NC3CCNCC3)c2c1,3.15% [at 57.1 µM],–
COc1ccc(-n2c(=O)c(C)nc3cnc(Oc4cccc(Cl)c4)nc32)cc1,-1.33% [at 57.1 µM],–
CSc1nc(C)cc(Nc2ccc(O)c(CN3CCOCC3)c2)n1,-0.841%,–
O=C(O)[C@@H](S)[C@H](S)C(=O)O,2.79%,–
CNc1ncncc1-c1ccc(C(=O)N(C)C)cc1,0.743% [at 57.1 µM],–
O=C(O)c1cc(N=Nc2ccc([N+](=O)[O-])cc2)ccc1O,-22.8%,–
Cc1c(C)c(C)c(CC2(C)CSC2)c(CC2(C)CSC2)c1C,-2.04%,–
CC(C)(C)NC[C@@H](O)c1ccc(O)c(CO)n1,4.42%,–
CC(C)Cn1cnc2c(Sc3c([N+](=O)[O-])ncn3C)nc(N)nc21,6.3%,–
C/C(=N\O)c1cccc[n+]1Cc1ccccc1,5.93%,–
NS(=O)(=O)c1cc2c(cc1Cl)N[C@H](Cc1ccccc1)NS2(=O)=O,1.29%,–
NC(=O)[C@@H]1CCCN1Cc1ccc2c(c1)OCO2,1.87%,–

# Biological target: 3',5'-cyclic-AMP phosphodiesterase 4B (Homo sapiens) (UniProt Q07343)
# Sequence (Q07343 whole entry, looked up): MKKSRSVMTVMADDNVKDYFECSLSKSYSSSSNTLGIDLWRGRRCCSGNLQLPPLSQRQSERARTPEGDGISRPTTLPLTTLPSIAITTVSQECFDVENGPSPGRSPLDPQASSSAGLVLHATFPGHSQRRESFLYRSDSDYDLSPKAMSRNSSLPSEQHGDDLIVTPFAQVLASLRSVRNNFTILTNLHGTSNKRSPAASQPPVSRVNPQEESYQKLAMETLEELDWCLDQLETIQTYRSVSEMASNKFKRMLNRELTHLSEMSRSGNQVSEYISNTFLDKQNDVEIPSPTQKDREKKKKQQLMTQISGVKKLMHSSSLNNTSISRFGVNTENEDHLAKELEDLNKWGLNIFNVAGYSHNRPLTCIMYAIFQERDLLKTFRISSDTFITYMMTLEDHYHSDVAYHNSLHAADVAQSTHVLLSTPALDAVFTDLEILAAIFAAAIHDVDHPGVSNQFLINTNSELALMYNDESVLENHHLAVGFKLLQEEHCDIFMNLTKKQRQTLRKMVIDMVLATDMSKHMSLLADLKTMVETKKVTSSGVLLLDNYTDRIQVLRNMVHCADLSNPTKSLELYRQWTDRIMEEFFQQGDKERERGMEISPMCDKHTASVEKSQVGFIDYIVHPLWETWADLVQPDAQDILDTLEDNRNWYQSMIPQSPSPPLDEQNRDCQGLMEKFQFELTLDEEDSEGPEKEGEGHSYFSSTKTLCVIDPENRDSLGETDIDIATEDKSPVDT
# Experiment: qHTS Assay for Inhibitors of PDE-IV (AID 607; active = well fitted activation curve with a large enough effect in the main read-out, with a control signal flat, not every such curve was filed as active; also: % of control where 0% means no effect)
# Details: HEK293 ACTOne CNG channel cells, membrane potential fluorescence; series mostly up to 22.9 µM; activation (PDE inhibition): at the top concentration
# Procedure, shortened: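 ACTOne HEK293 cells carry a modified cAMP-gated CNG channel and express endogenous PDE4; plated 1000 cells/well, compounds up to 22.9 uM final. Membrane-potential dye fluorescence (ex 535/em 590) was read; parental cells received 10 uM forskolin + 100 uM RO 20-1724.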
SMILES,activation (PDE inhibition),Potency
O=C(O)C[C@H](Cc1ccc2c(c1)OCO2)C(=O)O,5.74%,–
COc1ccc2cc1Oc1ccc(cc1)C[C@H]1c3cc(c(OC)cc3CCN1C)Oc1c(OC)c(OC)cc3c1[C@@H](C2)N(C)CC3,9.52%,–
N[C@@H](CSCc1ccccc1)C(=O)O,-3.13%,–
CN(C)[C@H]1C(=O)C(C(=O)NCN2CCCC2)=C(O)[C@]2(O)C(=O)C3=C(O)c4c(O)cccc4[C@](C)(O)[C@H]3C[C@H]12,-1.22%,–
CN(C)c1ccc(-c2cc(NCc3ccccc3)ncn2)cc1,7.23%,–
C[C@]12CC[C@H]3c4ccc(O)cc4CC[C@@H]3[C@H]1CC[C@@H]2OC(=O)CCC1CCCC1,-0.692%,–
Nc1nc2c(ncn2[C@@H]2C=C[C@@H](CO)C2)c(=O)[nH]1,-0.873%,–
Cc1cn([C@H]2C[C@H](N=[N+]=[N-])[C@H](CO)O2)c(=O)[nH]c1=O,–,inactive
NS(=O)(=O)c1cc(C(=O)O)c(O)c2ccccc12,6.95%,–
CN(C)Cc1ccccc1-c1ccc2ncnc(NC3CCNCC3)c2c1,-3.04%,–
CSc1nc(C)cc(Nc2ccc(O)c(CN3CCOCC3)c2)n1,2.48%,–
O=C(O)[C@@H](S)[C@H](S)C(=O)O,-2.31%,–
CNc1ncncc1-c1ccc(C(=O)N(C)C)cc1,3.17%,–
O=C(O)c1cc(N=Nc2ccc([N+](=O)[O-])cc2)ccc1O,-3.97%,–
Cc1c(C)c(C)c(CC2(C)CSC2)c(CC2(C)CSC2)c1C,5.62%,–
CC(C)(C)NC[C@@H](O)c1ccc(O)c(CO)n1,-6.43%,–
CC(C)Cn1cnc2c(Sc3c([N+](=O)[O-])ncn3C)nc(N)nc21,-7.43%,–
C/C(=N\O)c1cccc[n+]1Cc1ccccc1,5.96%,–
NS(=O)(=O)c1cc2c(cc1Cl)N[C@H](Cc1ccccc1)NS2(=O)=O,-0.209%,–
NC(=O)[C@@H]1CCCN1Cc1ccc2c(c1)OCO2,3.03%,–
